# ± gives the standard deviation of the averaged measurements. In all, about 25,000 sequences were measured (“ln(normalized median fluorescence intensity)”: median about 7.9, highest 2% from about 11 on). This is one part of a sample in which the highest values are shown more often than they occur.
# System: PfAP2-I AP2 domain 3 (GST-tagged)
# Assay: gcPBM binding intensity (ln(normalized median fluorescence intensity)); higher = stronger DNA binding
# How it was run: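 In this array assay, P. falciparum DNA-binding domains with a GST tag, expressed in E. coli, were applied for 1 h to primer-extended double-stranded 36-bp intergenic genomic probes and negative controls on an Agilent 4 × 180k array. Bound protein was visualised with Alexa488 anti-GST antibody at 488 nm. Binding intensity is the highest Masliner-normalised natural-log median intensity across replicate spots of either probe orientation.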
row,Sequence,gcPBM binding intensity (ln)
1,AAATGAATATTCATAGTGCAATATATAAATGAAAAT,11 ± 0.38
2,TAATATAATATATAGGTGCAATATTAACAAAAATTT,11 ± 0.44
3,TCGTGGTTTTAATAAGTGCGCAATTTAAATATTTTT,9.31 ± 0.18
4,GTTAATCACCATGTGGTGCATATAAGGGCATATTAT [GTGCAC_site9748],11 ± 0.55
5,ACTTCATTTTTTTTATGTACACAGAAGATTTACAAA [XGTACX_site4021],8.44 ± 0.47
6,CCCATGCATTTTTGCACACACATATATTTATAAATA [CACACA_site6785],9.75 ± 0.17
7,TTATAAAAAAAAAAAAAAAAAAAAACCAATATAATA [CACACA_negctrl_site968],7.3 ± 0.48
8,TACCTTTTTTGTTTTATGCACACCATATAACCAAGG [CACACA_site30],10.3 ± 0.33
9,ATTTTTATTTTATATACACACAATAATAATATAATA [CACACA_site4015],7.83 ± 0.43
10,TGTAAATTATAACGTGCACACATATTTAAAATGAAA [CACACA_site8915],11.2 ± 0.15
11,TATTATAATAAAATATGTACACACATACACACATAT [XGTACX_site2360],7.98 ± 0.41
12,TAAGAAATAAATAGTACACACATAGACACCCACCCA [CACACA_site8429],8.65 ± 0.54
13,TCAAAATATCCAAAAGAATAAAGAAAAAAAAAAAGA [CACACA_negctrl_site1377],7.5 ± 0.41
14,GACATATATATAAAATGTACATATATATTTACATAT [XGTACX_site7822],7.75 ± 0.33
15,GAAAAAATTTTATGGTGTACTTTATTTATTTATATA [XGTACX_site6323],8.06 ± 0.28
16,AATATTGTTCACAAGGTGCTTTTTATTCATACTAAT,8.86 ± 0.18
17,AAATTTGGCAAACACACACACACACCCACAGAGACA [CACACA_site4490],8.305 ± 0.021
18,TTAATAATTAATTATAGTACACATTTATATTAATAA [XGTACX_site190],7.915 ± 0.064
19,TATATGAAGTACACAATACACACTAATTATATATAA [CACACA_site2608],8.155 ± 0.035
20,TTTTGTACAAAAATAATGCACACTATATCAAGTTTT [CACACA_site3595],11 ± 0.51
21,AAAAACAAACTGTGCATGCACCAAAAAAAAAAAAAA,10.4 ± 0.35
22,TATGTGAATAAATAAGCACACATAAACACATATATA [CACACA_site9359],8.06 ± 0.42
23,TTGATATATAATAATACACACTTACATAATTAATTA [CACACA_site4320],7.88 ± 0.37

row,Sequence,gcPBM binding intensity (ln)
1,TATTCGTGCAATAATAGTACACTTATAAATTATTCA [XGTACX_site8993],11.2 ± 0.66
2,TTTTGTTATTTTTCAGTGCAATATGATAATAATATA,10.5 ± 0.46
3,TTTATTTATATAATTACACACATATATACGCAAATG [CACACA_site2794],7.78 ± 0.31
4,AATAGCTAGCTGTGCACACAAACATATTTTCCAAAT [CACACA_site880],9.55 ± 0.16
5,TATATATATATATAGGTGCAATATTGAAAAAATATC [GTGCAC_site9535],11.3 ± 0.47
6,GAAAAGCAGATAAATGTGCACATATATGTTTGTATA,9.71 ± 0.43
7,TTAAATATATGTAATACGCACACTTAATATTTTGAG [CACACA_site4170],8.18 ± 0.35
8,TGAAAAATGTAATGCTCACACATATATATATATATA [CACACA_site5213],9.41 ± 0.24
9,GAATGTAAATATTAAAGTACACAGAATATATCTTCA [XGTACX_site8149],7.79 ± 0.16
10,ATATATATAATATAGGTGCACTACTTATTTAAAAAA,11.6 ± 0.2
11,TTTATATTCTTAAGTGTGCACTATATATATATATAT [GTGCAC_site9719],11.2 ± 0.23
12,TAAATTTATATATAGGTGCGCAATTTGATAATAGTT [GTGCAC_site9783],9.82 ± 0.19
13,TAAAAAAAAAAGTATACACACTTCTTAATGTCAACA [CACACA_site4818],7.36 ± 0.46
14,TTAAAGCACCCATGCACACACACAAGGGAAAAGAAA [CACACA_site4289],10.9 ± 0.92
15,AAATCAAACTTTGGTGTGCACAAATATATACATATA [GTGCAC_site9986],10.545 ± 0.007
16,TTTTTTTTTAATTATGCATGTAAATTATATATTATA [TGCATGCA_site335],8.55 ± 1.1
17,TATTTTAAAGAGAAAACATGCATTATATAGAACATT [TGCATGCA_site328],7.93 ± 1
18,TATATATATTCTTTAAAACACACGTAAAGAAGAATT [CACACA_site2718],7.94 ± 0.62
19,CGGATGAATATATATGCACACATCTTTTGTAAAAAT [CACACA_site3190],9.16 ± 0.11
20,ATTGTTATTTATTGTGTGCGCATTAATACATACATA [GTGCAC_site9982],8.95 ± 0.41
21,CATGAGGTATAAAAGGTGCAAATTAATGAGAACATT,11.1 ± 0.36
22,GTATAGAGAAAAAACTGTACTTTATATAAATATTTA [XGTACX_site3972],7.53 ± 0.3
23,TAAATTATTATCCCCTCACACACAAAAATAAAAAGA [CACACA_site2886],8.56 ± 0.25

# Reference: the supplement of paper PMC11417369
